This is part of a sample that, as a whole, favours compounds with a hit. Of some 83,000 tested, about 20% had one in any assay.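 Compound tested at a single concentration for 48 hours in 96-well plates; a percent growth value below 10 was scored as active.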 The source made the active and inactive calls.
The compounds below were run on IGROV1 ovarian (assay: NCI-60 one-dose screen, 48 h (100 = growth as untreated, 0 = no growth, -100 = all killed)). Details: 10 µM unless noted.
Procedure: Growth inhibition of the IGROV1 human tumor cell line is measured as a screen for anti-cancer activity. Cells are grown in 96 well plates and exposed to the test compound for 48 hours. Compounds are tested at a single concentration, which is 10^-5 M for most compounds. The reported endpoint is percent growth (GI% or GIPRCNT), where numbers from 0 - 100% represent growth inhibition, and numbers from -100% - 0 represent cell death. For example, a value of 40 represents 60% growth inhibition. A value of 0 means no net growth occurred over the course of the experiment. A value of -40 indicates 40% of cells at the beginning of the experiment died by the end of the experiment. A value of -100 means all cells are dead at the end of the experiment.
NCI-60 Human Tumor Cell Lines Screen was performed using the standard one-dose NCI protocol, which is described in more detail at https://dtp.cancer.gov/discovery_development/nci-60/default.htm.
Compounds with GIPRCNT values below 10 were considered active. Activity score was based on GIPRCNT using the following formula: […]
Score is 0 for GIPRCNT values of 100 or above, 50 for GIPRCNT values of 0, and 100 for GIPRCNT values of -100.

SMILES | growth
CCOC(=O)C1=C(C)NC(SCc2cc(=O)oc3ccc(F)cc23)=N[C@@H]1c1cccc2ccccc12 | 99.4% (inactive)
O=S(=O)(NCCNc1nccc(-c2c(-c3cccc(F)c3)nc3sccn23)n1)c1ccc(Cl)cc1 | 15.8% (inactive)
NS(=O)(=O)c1ccc(CCn2c(SCC(=O)c3ccc(Cl)cc3)nc3ccccc3c2=O)cc1 | 107% (inactive)
CCOC(=O)c1nc2c3ccccc3ccn2c1C(=O)OCC | 96.5% (inactive)
CCOC(=O)/C(C#N)=C1/NNC(=Nc2cccnc2)S1 | 111% (inactive)
Cc1cccc(NC(=O)Nc2ccc(-c3ccc4c(c3)NC(=O)/C4=C\c3ccc[nH]3)cc2)c1 | 78% (inactive)
COc1ccc(/C=C2\COc3ccc(-c4ccccc4)cc3C2=O)c(OC)c1 | 120% (inactive)
CN1CCN(CCNc2nccc(-c3c(-c4cccc(O)c4)nc4sccn34)n2)S1(=O)=O | 45.7% (inactive)
COc1ccc(C(=O)CC#N)cc1 | 123% (inactive)
CCCCCC(=O)Oc1ccc(/C(=C(\C)c2ccccc2)c2ccc(OCCN3CCCCC3)cc2)cc1 | 90.4% (inactive)
COc1cc(/C=N/O)nc(-c2ccccn2)c1 | 19.2% (inactive)
O=C(Nc1ccc(NC(=O)c2cc(=O)[nH]c3ccccc23)cc1)Nc1cccc(Cl)c1 | 69% (inactive)
Cc1cc2nc3c4cc(C=O)ccc4n(CCN(C)C)c3nc2cc1C | 5.83% (active)
O=C(NNc1nc2c(F)cccc2n2cccc12)c1cnccn1 | 21.1% (inactive)
Cc1cc2cc3ccc(N(C)C)cc3nc2cc1N | -1.84% (active)
N#Cc1c(NC(=O)NCc2ccccc2)sc2c1CCCCC2 | 27.2% (inactive)
CC(=O)O[C@@H]1C2CCC3C(CC[C@@]4(C)C3CC[C@@H]4C(C)N(C)C)[C@@]2(C)CC[C@@H]1NC(=O)C=C(C)C (stereo not given in full) | 37.8% (inactive)
O=S(=O)(NCCNc1nccc(-c2c(-c3cccc(O)c3)nc3occn23)n1)c1ccc(C(F)(F)F)cc1 | 73.8% (inactive)
OCc1cnccc1NCCCCOc1ccc(Oc2ccccc2)cc1 | 72.7% (inactive)
O=S(=O)(NCCNc1nccc(-c2c(-c3cccc(O)c3)nc3occn23)n1)c1ccc(Cl)cc1 | 95% (inactive)

SMILES | growth
O=C(Nc1ccccc1C(=O)N/N=C(\c1ccccc1)c1ccccn1)c1ccc(F)cc1 | 22.8% (inactive)
CC1(C)c2[nH]c3ccccc3c2C[C@]2(C)[C@H]3C(=O)C=C4[C@@H]5C[C@@](C)(C(N)=O)CC[C@]5(C)CC[C@@]4(C)[C@]3(C)CC[C@@H]12 | 84.4% (inactive)
Cc1nc2sccn2c1-c1nc2sccn2c1/C=C1/C(=O)Nc2ccccc21 | -15.5% (active)
O=c1c2c(c(=O)n1O)c1c3ccc[nH]c3nc1c1nc3[nH]cccc3c12 | 63% (inactive)
NC(=O)Nc1ccc(-n2cnc3cc(-c4ccc(O)cc4)ccc32)cc1 | 108% (inactive)
O=S(=O)(NCCNc1nccc(-c2c(-c3cccc(O)c3)nc3occn23)n1)c1ccccc1 | 47.8% (inactive)
COc1ccc(C(=O)c2cc(OC)c(OC)c(OC)c2)cc1O | 16.2% (inactive)
COc1cc(/C=C/C(=O)c2nc3cc(F)ccc3nc2C)cc(OC)c1OC | 34.8% (inactive)
CCOC(=O)[C@@H](C)C[C@H](Cc1ccccc1)NC(=O)c1csc([C@@H](C[C@H](C(C)C)N(C)C(=O)[C@@H](NC(=O)[C@H]2C[C@H](O[Si](C)(C)C(C)(C)C)CCN2C)C(C)C)OC(C)=O)n1 | 15.7% [9.25 µM] (inactive)
CC(=O)c1ccc(NS(=O)(=O)c2cccc(C(=O)Nc3ccc(Br)cc3)c2)cc1 | 73.7% [25 µM] (inactive)
C[C@@H](Nc1ncnc2ccc(-c3cnc(N)nc3)cc12)c1ccc(F)cc1 | 28.7% (inactive)
C=C(C)[C@@H]1CC[C@]2(C(=O)N3CCN(C)CC3)CC[C@]3(C)[C@H](CC[C@@H]4[C@@]5(C)CC[C@H](OCCC#N)C(C)(C)[C@@H]5CC[C@]43C)[C@@H]12 | 98.2% (inactive)
CC(C)(C)CC(C)(C)n1nnnc1C(NC12CC3CC(CC(C3)C1)C2)c1ccccc1 (stereo not given) | 87.1% (inactive)
c1ccc(-c2cn3c(ccc4ccccc43)n2)cc1 | 49.3% (inactive)
Cc1cc2nc3c4cccc(O)c4n(CCN(C)C)c3nc2cc1C | 19.1% (inactive)
COC1=CC(=O)c2ccccc2C1=O | 83.6% (inactive)
Cc1ccc(S(=O)(=O)NNC(=O)/C(=C\c2ccc(Cl)cc2)c2nc3ccccc3s2)cc1 | 91.4% (inactive)
COc1cc2nc(-c3ccc(Cl)cc3)cc(OCCCN3CCCC3)c2cc1OC | 34.5% (inactive)
CCN1C(=O)N(CC)C2Nn3c(s/c(=C\c4ccc(OC)cc4)c3=O)=NC21 (stereo not given) | 54.8% (inactive)
COc1cc(/C=C/c2cc(O)c(C(C)=O)c(O)c2)cc2c1O[C@]1(C)CC[C@@H](O)C(C)(C)[C@H]1C2 | 60.3% (inactive)
